# Experimental data taken from the supplement of paper PMC7858590.
# Test system: human monocyte-derived macrophages (polarized)
# Assay: cell shape (eccentricity) Z-score vs DMSO control; higher = more elongated, M2-like morphology
# Conditions: 5 µM; 24 h; macrophage state: M1-polarized (IFNg + TNFa), cytokines present during treatment
# Method: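 Primary-screen hits were rescreened on polarized hMDMs with the differentiating cytokines (IL-4 + IL-13 or IFNg + TNFa) kept in the medium during treatment with compound at 5 uM for 24 h. The eccentricity Z-score vs DMSO wells is averaged over experiments.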
row,SMILES,cell shape (Z-score)
1,CC1CC(=O)c2c(ccc3c2C(=O)c2cccc(O)c2C3O)C1 (stereo not given),-2.52
2,COc1cc2ncnc(Nc3ccc(F)c(Cl)c3)c2cc1OCCCN1CCOCC1,-0.66
3,OC[C@H](Cc1ccccc1)Nc1nc(Oc2ccc3c(c2)CCC3)nc2c1ncn2Cc1ccc(-c2ccccc2)cc1,7.52
4,Nc1nc2ccc(OC(F)(F)F)cc2s1,-5.46
5,CC1=CC(=O)CC2C1(C)CCC(C)C2(C)CC/C(C)=C\C(=O)O (stereo not given),-1.21
6,CCCCCc1c2c(cc(O)c1C(=O)O)OC(=O)c1c(cc(OC)cc1C(=O)CCCC)O2,2.35
7,Cc1nc(Nc2ncc(C(=O)Nc3c(C)cccc3Cl)s2)cc(N2CCN(CCO)CC2)n1,19.8
8,CC1=C(/C=C/C(C)=C/C=C/C(C)=C/C(=O)O)C(C)(C)CCC1,7.03
9,CN1CCN(CCOc2cc(OC3CCOCC3)c3c(Nc4c(Cl)ccc5c4OCO5)ncnc3c2)CC1,4.07
10,O=C(Cc1ccc(-c2ccc(OCCN3CCOCC3)cc2)cn1)NCc1ccccc1,9.67
11,CS(=O)(=O)c1cccc(CNc2nc(Nc3ccc4c(c3)CCC(=O)N4)ncc2C(F)(F)F)c1,-3.99
12,Cc1onc(-c2ccccc2Cl)c1C(=O)N[C@@H]1C(=O)N2[C@@H]1SC(C)(C)[C@@H]2C(=O)O,-5.49
13,Clc1ccc(C(Cn2ccnc2)OCc2ccsc2Cl)c(Cl)c1 (stereo not given),-4.98
14,C[C@@H](N)[C@H]1CC[C@H](C(=O)Nc2ccncc2)CC1,5.7
15,COc1c(OC)c(O)c2c(=O)c(O)c(-c3ccccc3)oc2c1OC,5.45
16,c1ccc(-c2[nH]ncc2-c2ccnc3ccccc23)nc1,2.26
17,COc1ccc2oc(-c3ccccc3OC)cc(=O)c2c1,0.285
18,CC[C@@H]1C(=O)N(C)c2cnc(Nc3ccc(C(=O)NC4CCN(C)CC4)cc3OC)nc2N1C1CCCC1,-1.93
19,CC(C)(C)c1cc(C(=O)/C=C/c2ccc(C(=O)O)cc2)cc(C(C)(C)C)c1,-7.58
20,COc1nccnc1NS(=O)(=O)c1ccc(NC(=O)/C=C/c2ccc([N+](=O)[O-])s2)cc1,-4.64
21,CC[C@]12CCCN3CCc4c(n(c5ccccc45)[C@@](O)(C(=O)OC)C1)[C@@H]32,-5.43
22,CCCCCCCCCc1ccc(OCCOCCOCCOCCOCCOCCOCCOCCOCCO)cc1,5.89
23,O=S(=O)(c1cccc2cnccc12)N1CCCNCC1,-0.217
24,COc1cc2c(cc1-c1c(C)noc1C)ncc1[nH]c(=O)n([C@H](C)c3ccccn3)c12,-12.4
25,Oc1cccc(-c2nc(N3CCOCC3)c3oc4ncccc4c3n2)c1,-3.07
26,O=C(/C=C/c1cccc(S(=O)(=O)Nc2ccccc2)c1)NO,-3.19
27,Clc1ccc(C2(c3ccc(-c4cn[nH]c4)cc3)CCNCC2)cc1,24.9

# Same assay, conditions: 5 µM; 24 h; macrophage state: M2-polarized (IL-4 + IL-13), cytokines present during treatment
row,SMILES,cell shape (Z-score)
1,COC(=O)Nc1nc2ccc(SC(C)C)cc2[nH]1,0.135
2,OCc1ccc(-c2ccc(-c3ccc(CO)s3)o2)s1,-20.9
3,N#CN=C(NCCCCCCOc1ccc(Cl)cc1)Nc1ccncc1,-5.22
4,Cc1cc2cc3c(C)cc(=O)oc3c(C)c2o1,1.88
5,COC(=O)C[C@@H]1C(C(=O)O)=CO[C@@H](O[C@@H]2O[C@H](CO)[C@@H](O)[C@H](O)[C@H]2O)/C1=C\COC(=O)/C=C/c1ccccc1,-7.78
6,Cc1cc(CC(C)CC(C)(C)C)n(O)c(=O)c1 (stereo not given),0.506
7,Oc1ccc(/C=C/c2cc(O)cc(O)c2)cc1,-0.6
8,CC1(C)O[C@@H]2C[C@H]3[C@@H]4CCC5=CC(=O)CC[C@]5(C)[C@@]4(F)[C@@H](O)C[C@]3(C)[C@]2(C(=O)CCl)O1,-13.7
9,C=C(NC(=O)C(=C)NC(=O)c1csc(C2=N[C@@H]3c4csc(n4)[C@H]4NC(=O)c5csc(n5)[C@H]([C@](C)(O)[C@@H](C)O)NC(=O)[C@H]5CSC(=N5)/C(=C/C)NC(=O)[C@H]([C@@H](C)O)NC(=O)c5csc(n5)[C@]3(CC2)NC(=O)[C@H](C)NC(=O)C(=C)NC(=O)[C@H](C)NC(=O)[C@H]([C@@H](C)CC)N[C@@H]2C=Cc3c([C@H](C)O)cc(nc3[C@H]2O)C(=O)O[C@@H]4C)n1)C(N)=O [Thiostrepton.2mM],-5.55
10,CC(=O)Oc1cc2c(c(C)c1OC(C)=O)CC=C1[C@@]2(C)CC[C@@]2(C)C3C[C@](C)(C(=O)O)CC[C@]3(C)CC[C@]12C (stereo not given in full),-0.297
11,O=C1c2c(O)ccc(O)c2C(=O)c2c(NCCNCCO)ccc(NCCNCCO)c21,-1.14
12,Cc1cc(NS(=O)(=O)c2ccc(N)cc2)no1,-9.54
13,CC1=CC(=O)c2ccccc2C1=O,-2.13
